# Source: the supplement of paper PMC8728848
# This excerpt belongs to a sample that is enriched for the strongest signals.
# Experiments:
# Assay in all cases: glycan array binding signal (z-score within array); higher = stronger binding
# Details in all cases: glycan notation: IUPAC condensed, linker removed
# [1] = biological target: GlcNAc(b1-3)Gal(b1-4)GlcNAc(b1-2)Man(a1-3)[GlcNAc(b1-3)Gal(b1-4)GlcNAc(b1-2)Man(a1-6)]Man(b1-4)GlcNAc(b1-4)GlcNAc
# How it was run: (§1)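 The binding signal is a Z-score computed within each array and averaged over linkers. Arrays of the same protein sequence at different concentrations or buffers were also averaged together. Data originate from 3228 arrays in the Consortium for Functional Glycomics database, kept only where the protein sequence was available.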
# [2] = biological target: GlcNAc(b1-3)Gal(b1-4)GlcNAc(b1-3)Gal(b1-4)GlcNAc(b1-2)Man(a1-3)[GlcNAc(b1-3)Gal(b1-4)GlcNAc(b1-3)Gal(b1-4)GlcNAc(b1-2)Man(a1-6)]Man(b1-4)GlcNAc(b1-4)[Fuc(a1-6)]GlcNAc
# How it was run: as §1
# [3] = biological target: Man(a1-2)Man(a1-2)Man(a1-6)[Man(a1-3)]Man
# How it was run: as §1
# [4] = biological target: Man(a1-2)Man(a1-3)Man
# How it was run: as §1
# [5] = biological target: Neu5Ac(a2-3)Gal(b1-3)GlcNAc6S
# How it was run: as §1
# [6] = biological target: Neu5Ac(a2-3)Gal(b1-4)GlcNAc(b1-2)Man(a1-3)[GlcNAc(b1-4)][Neu5Ac(a2-3)Gal(b1-4)GlcNAc(b1-2)Man(a1-6)]Man(b1-4)GlcNAc(b1-4)GlcNAc
# How it was run: as §1
# [7] = biological target: Neu5Ac(a2-3)Gal(b1-4)[Fuc(a1-3)]GlcNAc(b1-3)Gal(b1-4)GlcNAc
# How it was run: as §1
# [8] = biological target: Neu5Ac(a2-3)Gal(b1-4)[Fuc(a1-3)]GlcNAc(b1-3)Gal(b1-4)[Fuc(a1-3)]GlcNAc(b1-3)Gal(b1-4)[Fuc(a1-3)]GlcNAc
# How it was run: as §1
# [9] = biological target: Neu5Ac(a2-6)Gal(b1-4)GlcNAc(b1-2)Man(a1-6)Man(b1-4)GlcNAc(b1-4)GlcNAc
# How it was run: as §1
# [10] = biological target: Neu5Ac(a2-6)Gal(b1-4)GlcNAc(b1-3)Gal(b1-4)GlcNAc(b1-2)Man(a1-3)[Neu5Ac(a2-6)Gal(b1-4)GlcNAc(b1-3)Gal(b1-4)GlcNAc(b1-2)Man(a1-6)]GalNAc
# How it was run: as §1
# [11] = biological target: Neu5Ac(a2-6)Gal(b1-4)GlcNAc(b1-3)Gal(b1-4)GlcNAc(b1-3)Gal(b1-4)GlcNAc
# How it was run: as §1
# [12] = biological target: Neu5Ac(b2-6)Gal(b1-4)GlcNAc
# How it was run: as §1
# [13] = biological target: Neu5Gc(a2-3)Gal(b1-4)[Fuc(a1-3)]GlcNAc
# How it was run: as §1
# [14] = biological target: Fuc(a1-2)Gal(b1-3)GlcNAc(b1-3)[Neu5Ac(a2-6)Gal(b1-4)GlcNAc(b1-6)]Gal(b1-4)Glc
# How it was run: as §1
# [15] = biological target: Fuc(a1-2)Gal(b1-3)[Fuc(a1-4)]GlcNAc(b1-2)Man(a1-3)[Fuc(a1-2)Gal(b1-3)[Fuc(a1-4)]GlcNAc(b1-2)Man(a1-6)]Man(b1-4)GlcNAc(b1-4)[Fuc(a1-6)]GlcNAc(b1-4)[Fuc(a1-6)]GlcNAc
# How it was run: as §1
# [16] = biological target: Fuc(a1-2)Gal(b1-4)Glc
# How it was run: as §1
# [17] = biological target: Fuc(a1-2)Gal(b1-4)Glc6S
# How it was run: as §1
# [18] = biological target: Fuc(a1-2)Gal(b1-4)GlcNAc
# How it was run: as §1
# [19] = biological target: Fuc(a1-2)Gal(b1-4)GlcNAc(b1-3)[Fuc(a1-2)Gal(b1-4)GlcNAc(b1-6)]GalNAc
# How it was run: as §1
# [20] = biological target: Fuc(a1-2)Gal(b1-4)GlcNAc(b1-6)GalNAc
# How it was run: as §1
# [21] = biological target: Fuc(a1-2)Gal(b1-4)GlcNAc6S
# How it was run: as §1
# [22] = biological target: Fuc(a1-2)Gal(b1-4)[Fuc(a1-3)]GlcNAc(b1-2)Man(a1-3)[Fuc(a1-2)Gal(b1-4)[Fuc(a1-3)]GlcNAc(b1-2)Man(a1-6)]Man(b1-4)GlcNAc(b1-4)[Fuc(a1-6)]GlcNAc
# How it was run: as §1
# [23] = biological target: Fuc(a1-2)Gal6S(b1-3)GlcNAc
# How it was run: as §1
# [24] = biological target: Fuc(a1-2)Gal6S(b1-4)Glc
# How it was run: as §1
# [25] = biological target: Fuc(a1-2)Gal6S(b1-4)Glc6S
# How it was run: as §1
# [26] = biological target: Fuc(a1-2)[Gal(a1-3)]Gal
# How it was run: as §1
# [27] = biological target: Fuc(a1-2)[Gal(a1-3)]Gal(b1-4)GlcNAc(b1-2)Man(a1-3)[Fuc(a1-2)[Gal(a1-3)]Gal(b1-4)GlcNAc(b1-2)Man(a1-6)]Man(b1-4)GlcNAc(b1-4)GlcNAc
# How it was run: as §1
# [28] = biological target: Fuc(a1-2)[Gal(a1-3)]Gal(b1-4)[Fuc(a1-3)]GlcNAc(b1-3)GalNAc
# How it was run: as §1
# [29] = biological target: Fuc(a1-2)[Gal(a1-4)]Gal(b1-4)GalNAc
# How it was run: as §1
# [30] = biological target: Fuc(a1-2)[Gal(a1-4)]Gal(b1-4)GlcNAc
# How it was run: as §1
# [31] = biological target: Fuc(a1-2)[GalNAc(a1-4)]Gal(b1-4)GlcNAc
# How it was run: as §1
# [32] = biological target: Fuc(a1-3)[Gal(b1-4)]GlcNAc(b1-6)[Gal(b1-3)GlcNAc(b1-3)]Gal(b1-4)Glc
# How it was run: as §1
# [33] = biological target: Fuc(a1-3)[GalNAc(b1-4)]GlcNAc6S
# How it was run: as §1
# [34] = biological target: Gal(a1-3)Gal(b1-4)GlcNAc(b1-2)Man(a1-3)[Gal(a1-3)Gal(b1-4)GlcNAc(b1-2)Man(a1-6)]Man(b1-4)GlcNAc(b1-4)GlcNAc
# How it was run: as §1
# [35] = biological target: Gal(a1-4)Gal(b1-4)GlcNAc(b1-2)Man(a1-3)[Gal(a1-4)Gal(b1-4)GlcNAc(b1-2)Man(a1-6)]Man(b1-4)GlcNAc(b1-4)GlcNAc
# How it was run: as §1
# [36] = biological target: Gal(a1-4)GlcNAc
# How it was run: as §1
# [37] = biological target: Gal(b1-3)GalNAc(b1-4)[Neu5Ac(a2-3)]Gal(b1-4)Glc
# How it was run: as §1
# [38] = biological target: Gal(b1-3)GlcNAc(a1-6)Gal(b1-4)GlcNAc
# How it was run: as §1
# [39] = biological target: Gal(b1-3)GlcNAc(b1-2)Man(a1-3)[Gal(b1-3)GlcNAc(b1-2)Man(a1-6)]Man(b1-4)GlcNAc(b1-4)GlcNAc
# How it was run: as §1
# [40] = biological target: Gal(b1-3)GlcNAc(b1-2)Man(a1-3)[Gal(b1-3)GlcNAc(b1-2)Man(a1-6)]Man(b1-4)GlcNAc(b1-4)[Fuc(a1-6)]GlcNAc
# How it was run: as §1
# [41] = biological target: Gal(b1-3)[Fuc(a1-4)]GlcNAc(b1-6)GalNAc
# How it was run: as §1
# [42] = biological target: Gal(b1-3)[Neu5Ac(a2-6)]GlcNAc(a1-4)Gal(b1-4)Glc
# How it was run: as §1
# [43] = biological target: Gal(b1-3)[Neu5Ac(a2-6)]GlcNAc(b1-4)Gal(b1-4)Glc
# How it was run: as §1
binder,measurement,setting,value
DrGal9 (Danio rerio) (protein) MAFYQQPPYYNPRIPFSGPIQGGLQDGKSIIISGRVLPGANRFHVNLQCGSHSEANVALHFNPRYEDTDYVVNNSYLNRTWGSEERKYESPFAQGQTFTLQILVAQDKYKISTNGRHFMDYKHRIPFTQVDTVAVEGMVEVNSVAFQNPAGFIPPQAGYAPQYAVPPGCGFPAFPSAPNYTIPHKTVMNGGLHPGKNIVINGVVNPNAKSIIFNLCYRSGIAFHYNPRFDENVVVRNTNQMEKWGAEERFGGLPFHKGQPFQVTISCNPQHYNVFVNGKQEHTYKHRYTKLNDIDILEICGDLQLTSVQA,glycan array binding signal (z-score),[1],1.73
same,glycan array binding signal (z-score),[2],3.13
same,glycan array binding signal (z-score),[3],-0.361
same,glycan array binding signal (z-score),[4],-0.396
same,glycan array binding signal (z-score),[5],-0.144
same,glycan array binding signal (z-score),[6],0.144
same,glycan array binding signal (z-score),[7],-0.356
same,glycan array binding signal (z-score),[8],-0.384
same,glycan array binding signal (z-score),[9],-0.399
same,glycan array binding signal (z-score),[10],1.22
same,glycan array binding signal (z-score),[11],0.598
same,glycan array binding signal (z-score),[12],-0.398
same,glycan array binding signal (z-score),[13],-0.351
"UEA-I (Ulex europaeus), P22972 (protein) SDDLSFKFKNFSQNGKDLSFQGDASVIETGVLQLNKVGNNLPDETGGIARYIAPIHIWNCNTGEVASFITSFSFFMETSANPKAATDGLTFFLAPPDSPLRRAGGYFGLFEDTKDNDSSYQTVAVEFDTIGSPVNFDDPGFPHIGIDVNRVKSINAERWNKRYGLNNVANVEIIYEASSKTLTASLTYPSDQTSISVTSIVDLKEILPEWVSVGFSGGTYIGRQATHEVLNWYFTSNLINTNS",glycan array binding signal (z-score),[14],-0.101
same,glycan array binding signal (z-score),[15],-0.186
same,glycan array binding signal (z-score),[16],4.65
same,glycan array binding signal (z-score),[17],8.87
same,glycan array binding signal (z-score),[18],5.04
same,glycan array binding signal (z-score),[19],5.44
same,glycan array binding signal (z-score),[20],4.28
same,glycan array binding signal (z-score),[21],5.67
same,glycan array binding signal (z-score),[22],-0.035
same,glycan array binding signal (z-score),[23],-0.194
same,glycan array binding signal (z-score),[24],4.67
same,glycan array binding signal (z-score),[25],5.33
same,glycan array binding signal (z-score),[26],-0.199
same,glycan array binding signal (z-score),[27],-0.194
same,glycan array binding signal (z-score),[28],-0.022
same,glycan array binding signal (z-score),[29],5.51
same,glycan array binding signal (z-score),[30],5.58
same,glycan array binding signal (z-score),[31],5.17
same,glycan array binding signal (z-score),[32],-0.103
same,glycan array binding signal (z-score),[33],-0.217
same,glycan array binding signal (z-score),[34],-0.163
same,glycan array binding signal (z-score),[35],0.015
same,glycan array binding signal (z-score),[36],-0.168
same,glycan array binding signal (z-score),[37],-0.207
same,glycan array binding signal (z-score),[38],-0.139
same,glycan array binding signal (z-score),[39],-0.101
same,glycan array binding signal (z-score),[40],-0.16
same,glycan array binding signal (z-score),[41],-0.098
same,glycan array binding signal (z-score),[42],-0.409
same,glycan array binding signal (z-score),[43],-0.234
